# Laboratory results taken from PubChem BioAssay (NCI).
# About 79,000 compounds went through this panel and 15% of them were active in at least one assay; those are over-represented in the sample as a whole. Values without a mark were called inactive. Active and inactive are the calls of the source. Rule as the data show it: active = growth inhibition above about 70%; inactive = the rest.
# Assay: NCI Yeast Anticancer Drug Screen. Data for the mlh1 rad18 strain (AID 175)
# Conditions: S. cerevisiae mlh1 rad18 strain growth inhibition; at 50.0 µM (retest, dose inferred, filed as 5.0); hits give high values
# Summary of the method: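 Compound-treated yeast growth, normalised to vehicle controls. Strain bears defined DNA repair mutations.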
row,SMILES,growth inhibition
1,O=C(O)CCCCCCCCCCOc1ccc(Cl)cc1Cl,-1%
2,C=C(CN1CCCC1)C(=O)c1ccc(OC)cc1,71% (active)
3,CNC(=O)OCc1c(COC(=O)NC)c(-c2ccc(OC)cc2)n2c1CCC2,32%
4,CCCCC(=S)N1CCN(c2ccccc2)CC1,-9%
5,CCN(CC)C(=S)N/N=C/c1cc(OC)ccc1O,78% (active)
6,COc1ccc2c(c1)CN1C(CCC3c4ccccc4NC31)C2 (stereo not given),27%
7,CCCCC(=O)N/N=C(\C)[C@]1(O)Cc2c(O)c3c(c(O)c2[C@@H](OC2CC(N)C(O)C(C)O2)C1)C(=O)c1c(OC)cccc1C3=O (stereo not given in full),97% (active)
8,C=C1C(=O)C23OC2C1CCC(=O)C1(C)CC[C@H](OC(C)=O)C(C)(C)[C@H]1CC3O (stereo not given in full),38%
9,Cc1nc(N)sc1N=Nc1ccc(Cl)cc1Cl,97% (active)
10,O=C(O)c1cc2c3ccccc3sc2c2ccccc12,-2%
11,COc1ccc2c(c1)C(Br)CCC(Br)C2=O (stereo not given),34%
12,Cc1cc(OCCl)ccc1[N+](=O)[O-],80% (active)
13,COC(=O)c1nnc(C(=O)OC)c2c1[nH]c1ccccc12,52%
14,O=S(Nc1ccccc1Br)c1ccccc1 (stereo not given),45%
15,Cc1c2c(c(C)c3c1OC(C)(C)CC3)OC(C)(C)CC2,-7%
16,O=c1cc(CSc2ccc(Cl)cc2)occ1O,51%
17,Cc1ccc2c(c1)[n+]([O-])c(N)n[n+]2[O-],64%
18,CC(=O)c1c2c(cc3c1CC1(C3)Cc3cc4c(c(C(=O)O)c3C1)CCC4)CCC2 (stereo not given),96% (active)
19,CCCCCCCCCCC(NC(C)=O)(C(=O)OCC)C(=O)OCC,98% (active)
20,Cc1nc2c(cnn2C)cc1CCc1ccccc1,39%

row,SMILES,growth inhibition
1,CCc1cccc(C)c1NC(=O)C(=O)CC(=O)c1ccccc1Cl,0%
2,COc1nc(N)c(N=O)c(OCc2ccccc2)n1,97% (active)
3,O=C1O/C(=C2\OC(=O)c3ccccc32)c2ccccc21,-1%
4,Cc1ccc(O)c(C(C)(C)c2ccccc2)c1,94% (active)
5,CCOC(=O)NN(C(=O)OCC)c1ccc(N=Nc2ccc(OC)cc2)n1C,77% (active)
6,S=C(NCc1ccccc1)[S][Sb]([S]C(=S)NCc1ccccc1)[c]1ccccc1,87% (active)
7,O=CCCCc1cc2c(cc1Br)CCC2,91% (active)
8,CCC(C)CNCCCCCNc1cc(OC)cc2cccnc12 (stereo not given),53%
9,CNC(=O)NC(c1cc(OC)c(OC)c(OC)c1)c1cc2c(cc1O)OCO2 (stereo not given),-5%
10,CCCCCCCSCc1nc2ccccc2c(C)[n+]1[O-],98% (active)
11,Cc1[nH]c(=O)[nH]c(=O)c1CN(C)Cc1cc(Cl)cc(Cl)c1O,82% (active)
12,O=C(N/C(=C\c1cccc([N+](=O)[O-])c1)c1nc2ccccc2s1)c1ccccc1,98% (active)
13,CC1NS(=O)(=O)N(C)C1=O (stereo not given),-9%
14,Cc1csc2[n+]1C(=O)/C(=C\c1ccc([N+](=O)[O-])cc1)S2,82% (active)
15,CC(C)c1ccc2c(c1)CCC1C(C)(C(=O)O)CCCC21C (stereo not given),97% (active)
16,COc1ncnc2nc(SC)[nH]c12,-4%
17,CCN(CC)C(=O)CCCCC(=O)OC(C)C,-11%
18,CC(=O)O/N=C1/CCC2C3CC=C4CC(OC(C)=O)CCC4(C)C3CCC12C (stereo not given),93% (active)
19,Clc1ccc(CNc2ccc(Br)cc2)cc1,91% (active)
20,Cc1cnc(C#N)c(C#N)n1,3%

# Same assay, conditions: S. cerevisiae mlh1 rad18 strain growth inhibition; at 50.0 µM; hits give high values
row,SMILES,growth inhibition
1,O=C(O)CCCCCCCCCCOc1ccc(Cl)cc1Cl,98.2% (active)
2,C=C(CN1CCCC1)C(=O)c1ccc(OC)cc1,46.6%
3,CNC(=O)OCc1c(COC(=O)NC)c(-c2ccc(OC)cc2)n2c1CCC2,92.6% (active)
4,CCCCC(=S)N1CCN(c2ccccc2)CC1,87.8% (active)
5,CCN(CC)C(=S)N/N=C/c1cc(OC)ccc1O,26.6%
6,COc1ccc2c(c1)CN1C(CCC3c4ccccc4NC31)C2 (stereo not given),90.5% (active)
7,CCCCC(=O)N/N=C(\C)[C@]1(O)Cc2c(O)c3c(c(O)c2[C@@H](OC2CC(N)C(O)C(C)O2)C1)C(=O)c1c(OC)cccc1C3=O (stereo not given in full),98.5% (active)
8,C=C1C(=O)C23OC2C1CCC(=O)C1(C)CC[C@H](OC(C)=O)C(C)(C)[C@H]1CC3O (stereo not given in full),99% (active)
9,Cc1nc(N)sc1N=Nc1ccc(Cl)cc1Cl,93.4% (active)
10,O=C(O)c1cc2c3ccccc3sc2c2ccccc12,28%
11,COc1ccc2c(c1)C(Br)CCC(Br)C2=O (stereo not given),91.8% (active)
12,Cc1cc(OCCl)ccc1[N+](=O)[O-],74.8% (active)
13,COC(=O)c1nnc(C(=O)OC)c2c1[nH]c1ccccc12,40.1%
14,O=S(Nc1ccccc1Br)c1ccccc1 (stereo not given),44.8%
15,Cc1c2c(c(C)c3c1OC(C)(C)CC3)OC(C)(C)CC2,98.2% (active)
16,O=c1cc(CSc2ccc(Cl)cc2)occ1O,55%
17,Cc1ccc2c(c1)[n+]([O-])c(N)n[n+]2[O-],50.6%
18,CC(=O)c1c2c(cc3c1CC1(C3)Cc3cc4c(c(C(=O)O)c3C1)CCC4)CCC2 (stereo not given),83.4% (active)
19,CCCCCCCCCCC(NC(C)=O)(C(=O)OCC)C(=O)OCC,82.8% (active)
20,Cc1nc2c(cnn2C)cc1CCc1ccccc1,23.6%

row,SMILES,growth inhibition
1,CCc1cccc(C)c1NC(=O)C(=O)CC(=O)c1ccccc1Cl,31.1%
2,COc1nc(N)c(N=O)c(OCc2ccccc2)n1,89.3% (active)
3,O=C1O/C(=C2\OC(=O)c3ccccc32)c2ccccc21,-18.1%
4,Cc1ccc(O)c(C(C)(C)c2ccccc2)c1,99.3% (active)
5,CCOC(=O)NN(C(=O)OCC)c1ccc(N=Nc2ccc(OC)cc2)n1C,69.9%
6,S=C(NCc1ccccc1)[S][Sb]([S]C(=S)NCc1ccccc1)[c]1ccccc1,97.3% (active)
7,O=CCCCc1cc2c(cc1Br)CCC2,50.4%
8,CCC(C)CNCCCCCNc1cc(OC)cc2cccnc12 (stereo not given),70.3% (active)
9,CNC(=O)NC(c1cc(OC)c(OC)c(OC)c1)c1cc2c(cc1O)OCO2 (stereo not given),16.8%
10,CCCCCCCSCc1nc2ccccc2c(C)[n+]1[O-],97.5% (active)
11,Cc1[nH]c(=O)[nH]c(=O)c1CN(C)Cc1cc(Cl)cc(Cl)c1O,77.5% (active)
12,O=C(N/C(=C\c1cccc([N+](=O)[O-])c1)c1nc2ccccc2s1)c1ccccc1,98.2% (active)
13,CC1NS(=O)(=O)N(C)C1=O (stereo not given),-1.05%
14,Cc1csc2[n+]1C(=O)/C(=C\c1ccc([N+](=O)[O-])cc1)S2,78.3% (active)
15,CC(C)c1ccc2c(c1)CCC1C(C)(C(=O)O)CCCC21C (stereo not given),97.5% (active)
16,COc1ncnc2nc(SC)[nH]c12,99.5% (active)
17,CCN(CC)C(=O)CCCCC(=O)OC(C)C,21.9%
18,CC(=O)O/N=C1/CCC2C3CC=C4CC(OC(C)=O)CCC4(C)C3CCC12C (stereo not given),77.1% (active)
19,Clc1ccc(CNc2ccc(Br)cc2)cc1,87.7% (active)
20,Cc1cnc(C#N)c(C#N)n1,18.1%
